Measurements from PubChem BioAssay AID720488 (Milwaukee Institute for Drug Discovery, 2013).
“And” between values parts separate entries of the source, which are not always exact repeats. Equal entries are not always repeated. In all, about 16,000 compounds went through this assay and about 960 (6%) were called active. This is one part of a sample in which actives are shown more often than they occur. A number with no mark means an inactive call.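 How the source made its calls: active means compound fluorescence over control fluorescence at most 0.8, a quencher, or at least a set upper limit, an enhancer; inactive means ratio between 0.8 and the set upper limit.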

Assay: fluorescence interference in NS3h DNA assay – biochemical, ChemBridge library, Cy5 readout, artefact control for HCV NS3 helicase inhibitor project (AID 720488)
Conditions: Cy5-dT15 DNA with NS3h, at 100 µM, actives lie on both sides, signal over control mean, under 1 quenches

SMILES | fluorescence interference ratio
O=C(Nc1ccc2oc(-c3cccc(Cl)c3Cl)nc2c1)c1ccccc1[N+](=O)[O-] | 1.11
CCOC(=O)c1ccc(NC(=O)c2ccccc2OC)cc1 | 0.661 (active)
CCn1c(-c2ccc(OC)cc2)n[nH]c1=S | 1 and 1.01
CN(C)c1ccc(/C=C2/SC(=S)N(c3ccc(F)cc3)C2=O)cc1 | 1.06
O=C1NC(=O)C(=Cc2cc([N+](=O)[O-])cc(Br)c2O)C(=O)N1 | 0.895
COc1ccc2oc(=O)c(C(=O)O)cc2c1 | 1.08
O=C(c1ccc(Cl)cc1)N1N=C(c2ccc(F)cc2)CC1(O)C(F)(F)F (stereo unspecified) | 0.933
NCCCCNc1ccc([N+](=O)[O-])cc1 | 0.959
CCOc1ccc(-n2c(O)c(C=C3C=CC=N3)c(=O)[nH]c2=O)cc1 | 0.942
COc1ccccc1/C=C1\SC(=S)N(CC(C)C)C1=O | 0.946
Cc1cc(C)cc(N2C(=O)NC(=O)/C(=C\c3ccc(F)cc3)C2=O)c1 | 1.02
COc1ccc(C2CC(c3ccc([N+](=O)[O-])cc3)=NN2)cc1 (stereo unspecified) | 0.645 (active)
CCN1C(=O)C(=Cc2ccc(O)cc2)C(=O)NC1=S | 1.02
COc1ccc(N=Cc2sccc2C)c([N+](=O)[O-])c1 | 1.02
COc1cc(CN2CCN(Cc3cccc(F)c3)CC2)cc(OC)c1OC | 1.09
Oc1cccc(Nc2nc(-c3ccc(Br)cc3)cs2)c1 | 0.941
COc1ccc2c(c1)-c1c(ssc1=S)C(C)(C)N2C(=O)COc1ccccc1 | 0.931
COc1ccc(C(=O)Nc2ncc([N+](=O)[O-])s2)cc1OC | 0.92
CC(C)(C)N1C(=O)NC(=O)C(=Cc2cccs2)C1=O | 1.01
O=C(CN1C(=O)c2ccc([N+](=O)[O-])cc2C1=O)Nc1cc(Cl)ccc1C(=O)O | 0.984
C=CCN1C(=O)/C(=C\c2cc(Cl)c(O)c(Cl)c2)SC1=S | 0.772 (active)
O=C(/C=C/c1cc2c(cc1Br)OCO2)c1ccc(Cl)cc1 | 1.06
CCOC(=O)c1ccc(-n2c(C)cc(/C=N\n3cnnc3)c2C)cc1 | 1.03
CCN(CC)c1ccc(/C=C2\C(=O)NC(=O)N(c3ccc(OC)cc3)C2=O)c(OC)c1 | 1.26 (active)

SMILES | fluorescence interference ratio
CCN(CC)c1ccc(N2C(=O)/C(=C/c3ccc4c(c3)OCO4)SC2=S)cc1 | 1.12
O=[N+]([O-])c1ccc(N2CCN(S(=O)(=O)c3ccccc3)CC2)cc1N1CCOCC1 | 1.11
CCN(CC)c1ccc(C=C2C(=O)N(C)C(=O)N(C)C2=O)c(O)c1 | 2.02 (active)
O=[N+]([O-])c1cccc(S(=O)(=O)NCc2ccccn2)c1 | 1.05
Cc1cccc(N=C2NC(=O)CS2)c1C | 1
Cc1ccc(-c2cc(NC(=O)c3cccs3)n[nH]2)cc1 | 0.923
CNC(=O)C1CC(=O)N(c2ccc(F)cc2)C1 (stereo unspecified) | 1.11
O=C(Nc1nc2ccccc2s1)c1ccc2c(c1)OCO2 | 0.992
Cc1cc(C(=O)Nc2ccccc2C(=O)O)ccc1NC(=O)CC(C)C | 1.04
O=C1CC2c3ccccc3C1C1C(=O)N(c3ccc(Br)cc3)C(=O)C21 (stereo unspecified) | 1.04
CS(=O)(=O)N(CC(=O)Nc1ccc(I)cc1)c1cccc(Cl)c1 | 0.92
CN1CCN(C(=O)c2cc3nc(-c4cccs4)cc(C(F)(F)F)n3n2)CC1 | 0.935
C=CCc1ccccc1OCCn1cc(/C=C2/SC(=S)N(CC)C2=O)c2ccccc21 | 1.05
O=C(NCCN1CCN(S(=O)(=O)c2ccccc2)CC1)C(=O)Nc1ccc(Br)cc1 | 1.01
COc1ccc(Br)cc1C(=O)Nc1ccc(F)c([N+](=O)[O-])c1 | 0.959
COc1ccc(C(=O)COc2cc3c(C(=O)OC(C)C)c(C)oc3cc2Br)cc1 | 1
O=C1c2ccccc2C(=O)c2c1cccc2N1CCN(CCO)CC1 | 1.22 (active)
O=C(NCC1OCCc2ccccc21)C(c1ccccc1)c1ccccc1 (stereo unspecified) | 1.08
COc1cc(/C=C2/SC(=S)N(c3c(C)n(C)n(-c4ccccc4)c3=O)C2=O)c([N+](=O)[O-])cc1OC | 0.991
Cc1cccc(CN2CCN(S(C)(=O)=O)CC2)c1 | 0.788 (active)
COc1ccc(S(=O)(=O)N(CCc2ccccc2)CC(=O)Nc2ccccc2F)cc1 | 1
O=C1C2C3C=CC(C3)C2C(=O)N1/N=C\c1cccc(I)c1 (stereo unspecified) | 0.959
Cc1cc(C(N)=O)c(-c2ccccc2)o1 | 1.04
CCOC(=O)c1ccccc1NC(=O)/C(=C/c1cccc([N+](=O)[O-])c1)NC(=O)c1ccccc1 | 1.01

SMILES | fluorescence interference ratio
C=CC[n+]1c(-c2ccc(OC)cc2)csc1Nc1cccc(C)c1C | 1.2 (active)
Cn1cnc2c1c(=O)n(Cc1ccc(F)cc1)c(=O)n2C | 1.12
Cc1cc(Nc2cccc(C(F)(F)F)c2)n2c(nc3ccccc32)c1C#N | 1.06
COC(=O)c1ccc(COc2ccc3c4c(c(=O)oc3c2)CCC4)cc1 | 0.926
CC(C)(C)c1ccccc1OCC(O)CN1CCCC1 (stereo unspecified) | 1.05
O=C1/C(=C\c2cn(Cc3ccccc3F)c3ccccc23)SC(=S)N1c1ccc([N+](=O)[O-])cc1 | 0.998
COC(=O)C1=C(O)/C(=C\c2ccccc2C(F)(F)F)N=C1C | 0.891
CCOC(=O)C1CCN(C(=O)Nc2ccc(Cl)cc2)CC1 | 1.01
Cc1ccc(S(=O)(=O)N2CCN(Cc3ccc(F)cc3)CC2)cc1 | 0.977
CCCCOC(=O)CCN1C(=O)/C(=C/c2ccc3c(c2)OCO3)SC1=S | 0.998
CCOC(=O)c1ccc(NC(=O)C(=O)NCc2ccc(C)cc2)cc1 | 1
CCc1ccc(N2C(=O)/C(=C/c3cc(C)n(-c4cccnc4)c3C)C(=O)NC2=S)cc1 | 1.1
O=C1C2C3C=CC(C3=C(c3ccccc3)c3ccccc3)C2C(=O)N1c1cccc(C(F)(F)F)c1 (stereo unspecified) | 1.02
COc1cc(/C=C2/SC(=S)NC2=O)ccc1OCCOCCOc1ccc(C)cc1 | 0.925
CCNC(=O)NC1C(NC(=O)NCC)N(C)C(=O)N1C (stereo unspecified) | 0.995
CC(=O)Nc1ccc(NC(=S)NC(=O)/C=C/c2ccccc2)cc1 | 1.07
COc1ccc(Br)cc1/C=C1/SC(=S)N(c2cccc(C(F)(F)F)c2)C1=O | 0.773 (active)
O=C(Nc1ccc([N+](=O)[O-])cc1)C1CC(=O)N(c2ccc(Cl)cc2)C1 (stereo unspecified) | 0.885
CCCOc1ccc(C(=O)Nc2ccc(N(CC)CC)cc2)cc1 | 1.28 (active)
CCOc1ccc(C(=O)Nc2ccncc2)cc1 | 0.969
COc1ccc(C(=O)Nc2nc3ccc(C)cc3s2)cc1Br | 1.23 (active)
CCOC(=O)NCc1ccc(N(C)C)cc1 | 0.963
Cc1ccc(N2C(=O)C3C4c5ccccc5C(C)(c5ccccc54)C3C2=O)cc1 (stereo unspecified) | 0.929
CC(=O)Nc1ccc(N2C(=O)C3C4CC(=O)C(c5ccccc54)C3C2=O)cc1 (stereo unspecified) | 0.654 (active)

SMILES | fluorescence interference ratio
O=C(CSc1ncc(-c2ccccc2)[nH]1)Nc1ccc(Br)cc1 | 0.959
O=C(Nc1ccc(Br)cc1)c1ccc(S(=O)(=O)N2CCCC2)cc1 | 0.938
N#Cc1c(N)nc2sc(C(=O)Nc3ccccc3)c(N)c2c1-c1ccco1 | 1.21 (active)
CCC(=O)CC(O)(c1ccccc1)C(F)(F)F (stereo unspecified) | 0.957
COc1ccccc1CN1CCN(C(=O)c2ccc([N+](=O)[O-])cc2)CC1 | 1.03
CN(C(=O)COc1ccc2ccccc2c1)c1ccccc1 | 1.02
O=[N+]([O-])c1ccc(N2CCN(CCO)CC2)cc1NC(c1ccccc1)c1ccccc1 | 0.793 (active)
CCOC(=O)c1ccc(NC2C=CS(=O)(=O)C2)cc1 (stereo unspecified) | 0.986
O=C(NCc1cccs1)c1cc2n(n1)C(C(F)(F)F)CC(c1ccc(Cl)c(Cl)c1)N2 (stereo unspecified) | 1.05
O=C(Nc1c(F)cc(F)cc1Br)c1cc2n(n1)C(C(F)(F)F)CC(c1ccc(Cl)cc1)N2 (stereo unspecified) | 1.04
Cc1ccc(OCC(=O)NC(C)C)cc1 | 1.11
S=C1NC(c2ccccc2)=NCN1c1ccc(Br)cc1 | 0.684 (active)
CCC(=O)Nc1ccccc1C(=O)N1CCN(Cc2ccccc2)CC1 | 0.994
O=C(Nc1ccc(Cl)c(Cl)c1)Nc1nnc(-c2ccc(Br)cc2)s1 | 1.03
O=C(COC(=O)C1CCCN1C(=O)OCc1ccccc1)c1ccc(-c2ccccc2)cc1 (stereo unspecified) | 1.04
O=C(NC(=S)Nc1ccc2oc(-c3cccnc3)nc2c1)c1ccc(Cl)cc1 | 0.998
CCN(CC)c1ccc(NC(=O)/C(=C\c2ccccc2)NC(C)=O)cc1 | 1.28 (active)
O=Cc1ccc(/C=C2/SC(=S)N(c3cccc(Cl)c3)C2=O)cc1 | 1.1
CC(=O)c1cccc(N2C(=O)C3C4C=CC(C5CC45)C3C2=O)c1 (stereo unspecified) | 0.66 (active)
CC(=O)CC(=O)Nc1ccc2c(c1)OCCO2 | 1.13
CP(=O)(c1ccc(C(N)=O)cc1)c1ccc(C(N)=O)cc1 | 1.06
Cc1cccc(N=C2NC(=O)/C(=C\c3ccc([N+](=O)[O-])cc3)S2)c1C | 0.748 (active)
O=C(Nc1ccc(Cl)cc1C(O)c1ccccc1)c1cnn2c1NC(c1ccccc1)CC2C(F)(F)F (stereo unspecified) | 0.956
O=C(Nc1ccc(Oc2ccccc2)cc1)c1ccco1 | 0.978
